Seven compounds from PubChem BioAssay (EPA / NIEHS) can be followed below.

SMILES strings stand for the structures. “And” between values parts separate entries of the source, which are not always exact repeats. Equal values may be shown once. Records with an inconclusive call do not appear. More than one record can exist for a structure, and the calls need not agree. The source made the active and inactive calls. The calls were made as follows, unless noted: active = hit-call score of the fitted dose curve at least 0.9, where 1 is the maximum; inactive = score below 0.9.

One experiment is described as follows: CCTE_Harrill_HTTr_CellCount_MCF7: CCTE's Cell Proliferation Assessment for the High-Throughput Transcriptomics (HTTr) Platform, Harrill Lab (AID 2284012; active = hit-call score of the fitted dose curve at least 0.9, where 1 is the maximum;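 also: cells exposed to compound for six hours; intended direction is loss of nuclei count meaning fewer cells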). The method, boiled down:
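Cell count from high-content imaging of Hoechst-labeled nuclei serves as viability/growth readout. Chemicals were applied to MCF-7 cells in eight concentrations for six hours, with fitting in both directions relative to DMSO.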
Take `O=C(O)c1cc(=O)c2c(OCC(O)COc3cccc4oc(C(=O)O)cc(=O)c34)cccc2o1`: the result was inactive.
For `CC(C)(C)NC[C@H](O)COc1nsnc1N1CCOCC1`, the result was inactive.
In the case of `c1ccc([C@H]2CN3CCSC3=N2)cc1`, the call was inactive.
Consider `Nc1c2c(nc3ccccc13)CCCC2`, for which the call was inactive.

The next experiment in a line: CCTE_Shafer_MEA_dev_firing_rate_mean: CCTE's Neural Network Formation Assay for Mean Firing Rate, Shafer Lab (AID 2284031).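 As to AC50: curve fitted for loss of firing so AC50 reflects decreased mean firing rate.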 The method, boiled down: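 Spike frequency (spikes/recording length, averaged over active electrodes) was recorded on days 5, 7, 9 and 12 and collapsed to AUC; rat cortical cultures received compound continuously over 12 days of network development.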
`CC[C@H](C)C(=O)O[C@H]1CCC=C2C=C[C@H](C)[C@H](CC[C@@H]3C[C@@H](O)CC(=O)O3)[C@H]21`: the AC50 was 1.41 µM (active) and 8.96 µM (active).
For the compound `C[C@@H]1C[C@H]2[C@@H]3CCC4=CC(=O)C=C[C@]4(C)[C@@]3(F)[C@@H](O)C[C@]2(C)[C@@]1(O)C(=O)CO`, the compound was called inactive.
The same measure, in the same setting: the result for `[Cl-].[Cl-].[NH2-].[NH2-].[Pt+4]` reads “inactive”.

A further experiment is described as follows: CCTE_Shafer_MEA_dev_active_electrodes_number: CCTE's Neural Network Formation Assay for Number of Active Electrodes, Shafer Lab (AID 2284040; active = hit-call score of the fitted dose curve at least 0.9, where 1 is the maximum;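 as to AC50: potency for loss of active electrodes versus DMSO so lower counts are hits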). The method, boiled down: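 Counts electrodes per well firing at least 5 spikes/min, recorded on days 5, 7, 9 and 12 in rat cortical cultures dosed continuously from plating (treatment refreshed DIV 5, 9). Value is the area under the curve over recordings, fitted downward relative to DMSO.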
Regarding `CC[C@H](C)C(=O)O[C@H]1CCC=C2C=C[C@H](C)[C@H](CC[C@@H]3C[C@@H](O)CC(=O)O3)[C@H]21`, the AC50 was 1.15 µM (active) and 875 nM (active).
As for `C[C@@H]1C[C@H]2[C@@H]3CCC4=CC(=O)C=C[C@]4(C)[C@@]3(F)[C@@H](O)C[C@]2(C)[C@@]1(O)C(=O)CO`, the compound was classed as inactive.
Consider `[Cl-].[Cl-].[NH2-].[NH2-].[Pt+4]`, for which the AC50 was 10.4 µM (active).

The next experiment in a line: CCTE_Shafer_MEA_dev_burst_rate: CCTE's Neural Network Formation Assay for Burst Rate, Shafer Lab (AID 2284042).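 As to AC50: potency for loss of burst rate below DMSO control.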 The method in brief: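 Rat primary cortical cultures on PEI/laminin MEA; compound from plating, re-dosed at DIV 5, 9 media change. Single-electrode bursts/recording length, well mean of active electrodes; AUC over DIV 5–12 recordings; loss-of-signal vs DMSO.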
Consider `CC[C@H](C)C(=O)O[C@H]1CCC=C2C=C[C@H](C)[C@H](CC[C@@H]3C[C@@H](O)CC(=O)O3)[C@H]21`, for which the AC50 was 253 nM (active) and 2.69 µM (active).
Turning to `C[C@@H]1C[C@H]2[C@@H]3CCC4=CC(=O)C=C[C@]4(C)[C@@]3(F)[C@@H](O)C[C@]2(C)[C@@]1(O)C(=O)CO`, the compound was classed as inactive.
The same measure, in the same setting: then `[Cl-].[Cl-].[NH2-].[NH2-].[Pt+4]`, with “inactive”.

A short description of the next experiment: CCTE_Shafer_MEA_dev_bursting_electrodes_number: CCTE's Neural Network Formation Assay for Number of Bursting Electrodes, Shafer Lab (AID 2284043; active = hit-call score of the fitted dose curve at least 0.9, where 1 is the maximum;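 as to AC50: potency is for loss of bursting electrodes relative to DMSO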). The method, boiled down:
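Rat cortical primary neurons, 48-well MEA, 16 electrodes/well; dosing DIV 0–12, re-dosed with full media change DIV 5, 9. Recordings DIV 5/7/9/12, AxIS adaptive spike detector; bursting electrode = ≥1 burst/2 min. AUC across days; loss of signal vs DMSO.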
Turning to `CC[C@H](C)C(=O)O[C@H]1CCC=C2C=C[C@H](C)[C@H](CC[C@@H]3C[C@@H](O)CC(=O)O3)[C@H]21`, the AC50 is 924 nM (active) and 911 nM (active).
Take `C[C@@H]1C[C@H]2[C@@H]3CCC4=CC(=O)C=C[C@]4(C)[C@@]3(F)[C@@H](O)C[C@]2(C)[C@@]1(O)C(=O)CO`: the call was inactive.
`[Cl-].[Cl-].[NH2-].[NH2-].[Pt+4]`: the AC50 is 5.08 µM (active).

The nature of a further experiment: CCTE_Shafer_MEA_dev_per_burst_interspike_interval: CCTE's Neural Network Formation Assay for Burst Interspike Interval, Shafer Lab (AID 2284044).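 As to AC50: potency for a decrease of within-burst interspike interval below DMSO level.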 The method, boiled down: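 Readout is the average time between spikes inside single-electrode bursts, taken as a well mean across bursting electrodes. Cortical neurons from rat developed networks on MEA plates under continuous 12-day exposure; recordings on days 5, 7, 9 and 12 were integrated by trapezoidal AUC.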
As for `CC[C@H](C)C(=O)O[C@H]1CCC=C2C=C[C@H](C)[C@H](CC[C@@H]3C[C@@H](O)CC(=O)O3)[C@H]21`, the AC50 is 3.11 µM (active) and 8.52 µM (active).
For `C[C@@H]1C[C@H]2[C@@H]3CCC4=CC(=O)C=C[C@]4(C)[C@@]3(F)[C@@H](O)C[C@]2(C)[C@@]1(O)C(=O)CO`, the result was inactive.
Regarding `[Cl-].[Cl-].[NH2-].[NH2-].[Pt+4]`, the compound was classed as inactive.

A further experiment can be described thus: CCTE_Shafer_MEA_dev_burst_duration_mean: CCTE's Neural Network Formation Assay for Mean Burst Duration, Shafer Lab (AID 2284045). The method in brief:
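Rat cortical cultures, 1.5 x 10^5 cells/well with laminin drop; continuous dosing days 0–12, media plus treatment refreshed DIV 5, 9. AxIS adaptive spike detection; mean single-electrode burst duration, AUC over four recordings, negative direction vs DMSO.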
For `CC[C@H](C)C(=O)O[C@H]1CCC=C2C=C[C@H](C)[C@H](CC[C@@H]3C[C@@H](O)CC(=O)O3)[C@H]21`, the call was inactive.
Consider `C[C@@H]1C[C@H]2[C@@H]3CCC4=CC(=O)C=C[C@]4(C)[C@@]3(F)[C@@H](O)C[C@]2(C)[C@@]1(O)C(=O)CO`, for which the compound was called inactive.
For the compound `[Cl-].[Cl-].[NH2-].[NH2-].[Pt+4]`, the result was inactive.

A short description of another experiment: CCTE_Shafer_MEA_dev_inter_network_spike_interval_mean: CCTE's Neural Network Formation Assay for Mean Inter-network Spike Interval, Shafer Lab (AID 2284047).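 As to AC50: potency for a decrease in mean inter-network spike interval below DMSO.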 The method in brief:
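Primary rat cortical neurons on PEI-coated 48-well MEAs (16 electrodes/well) were exposed from plating day 0 to DIV 12, with dosing renewed at DIV 5 and 9. Recordings at DIV 5, 7, 9, 12 were collapsed by trapezoidal AUC, loss-of-signal fit vs DMSO.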
On to `CC[C@H](C)C(=O)O[C@H]1CCC=C2C=C[C@H](C)[C@H](CC[C@@H]3C[C@@H](O)CC(=O)O3)[C@H]21`, for which the call was inactive and the AC50 was 0.696 µM (active).
As to `C[C@@H]1C[C@H]2[C@@H]3CCC4=CC(=O)C=C[C@]4(C)[C@@]3(F)[C@@H](O)C[C@]2(C)[C@@]1(O)C(=O)CO`, the result was inactive.
Turning to `[Cl-].[Cl-].[NH2-].[NH2-].[Pt+4]`, the result was inactive.

The next experiment can be described thus: CCTE_Shafer_MEA_dev_network_spike_number: CCTE's Neural Network Formation Assay for Number of Network Spikes, Shafer Lab (AID 2284048).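 As to AC50: fit as a loss of signal meaning fewer network spikes than DMSO.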 The method, boiled down: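 Rat cortical primary cultures on 48-well MEA (16 electrodes/well); continuous exposure DIV 0–12, full medium and treatment exchange DIV 5, 9. Readout: network spike count, AxIS adaptive detection, recordings DIV 5/7/9/12 collapsed to AUC; loss-of-signal fit, DMSO baseline.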
Regarding `CC[C@H](C)C(=O)O[C@H]1CCC=C2C=C[C@H](C)[C@H](CC[C@@H]3C[C@@H](O)CC(=O)O3)[C@H]21`, the AC50 was 71.9 nM (active) and 226 nM (active).
As for `C[C@@H]1C[C@H]2[C@@H]3CCC4=CC(=O)C=C[C@]4(C)[C@@]3(F)[C@@H](O)C[C@]2(C)[C@@]1(O)C(=O)CO`, the compound was classed as inactive.
`[Cl-].[Cl-].[NH2-].[NH2-].[Pt+4]`: the call was inactive.

The nature of a further experiment: CCTE_Shafer_MEA_dev_network_spike_peak: CCTE's Neural Network Formation Assay for Mean Number of Electrodes in Network Spike, Shafer Lab (AID 2284049).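 As to AC50: fitted for loss of signal meaning fewer electrodes in network spikes than DMSO.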 The method, boiled down:
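Network-spike peak electrode count from recordings on days 5, 7, 9 and 12 was combined as trapezoidal area under the curve. Rat cortical cultures were treated continuously from plating, with compound renewed at each feed (DIV 5, 9); fits versus DMSO.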
Consider `CC[C@H](C)C(=O)O[C@H]1CCC=C2C=C[C@H](C)[C@H](CC[C@@H]3C[C@@H](O)CC(=O)O3)[C@H]21`, for which the AC50 is 960 nM (active) and 912 nM (active).
For the compound `C[C@@H]1C[C@H]2[C@@H]3CCC4=CC(=O)C=C[C@]4(C)[C@@]3(F)[C@@H](O)C[C@]2(C)[C@@]1(O)C(=O)CO`, the result was inactive.
With `[Cl-].[Cl-].[NH2-].[NH2-].[Pt+4]`, the AC50 was 9.92 µM (active).

A further experiment is described as follows: CCTE_Shafer_MEA_dev_spike_duration_mean: CCTE's Neural Network Formation Assay for Mean Spike Duration, Shafer Lab (AID 2284051).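 Also: mean network spike duration pooled as area under curve over DIV 5 to 12 recordings.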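 As to AC50: potency for a decrease in mean network spike duration versus DMSO.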 The method in brief: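 Rat cortical primary cultures, 48-well MEA (16 electrodes/well); compound from plating, renewed DIV 5, 9. Network spike duration (AxIS adaptive detector) recorded DIV 5/7/9/12, combined as trapezoidal AUC; loss direction vs DMSO.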
As for `CC[C@H](C)C(=O)O[C@H]1CCC=C2C=C[C@H](C)[C@H](CC[C@@H]3C[C@@H](O)CC(=O)O3)[C@H]21`, the AC50 was 1.05 µM (active) and 983 nM (active).
With `C[C@@H]1C[C@H]2[C@@H]3CCC4=CC(=O)C=C[C@]4(C)[C@@]3(F)[C@@H](O)C[C@]2(C)[C@@]1(O)C(=O)CO`, the compound was called inactive.
On the same count and under the same terms, the result for `[Cl-].[Cl-].[NH2-].[NH2-].[Pt+4]` reads “inactive”.

A short description of a further experiment: CCTE_Shafer_MEA_dev_network_spike_duration_std: CCTE's Neural Network Formation Assay for Standard Deviation of Network Spike Duration, Shafer Lab (AID 2284052).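 Also: area under curve of spike duration SD across recording days 5 to 12; hits are decreases in network spike duration SD versus DMSO vehicle.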 The method in brief: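 Rat cortical cultures, 1.5 x 10^5 cells/well, exposed continuously from plating to DIV 12 with media/compound renewal at DIV 5, 9. Spontaneous activity recorded DIV 5/7/9/12, AxIS adaptive spike detector; AUC across days; negative direction vs DMSO.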
On to `CC[C@H](C)C(=O)O[C@H]1CCC=C2C=C[C@H](C)[C@H](CC[C@@H]3C[C@@H](O)CC(=O)O3)[C@H]21`, for which the AC50 is 665 nM (active) and 700 nM (active).
As for `C[C@@H]1C[C@H]2[C@@H]3CCC4=CC(=O)C=C[C@]4(C)[C@@]3(F)[C@@H](O)C[C@]2(C)[C@@]1(O)C(=O)CO`, the compound was classed as inactive.
With `[Cl-].[Cl-].[NH2-].[NH2-].[Pt+4]`, the outcome was inactive.

Broadly, the AC50 is the concentration giving half of the maximal activity seen.
